About 83,000 compounds went through this panel and 20% of them were active in at least one assay; those are over-represented in the sample as a whole.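 Method: cells in 96-well plates; compound added at one concentration; 48 h incubation; percent growth measured; values under 10 scored active.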 A number with no mark means an inactive call. Activity calls are given as the source filed them.
Tests used:
Assay in all cases: NCI-60 one-dose screen, 48 h (100 = growth as untreated, 0 = no growth, -100 = all killed)
Settings in all cases: 10 µM unless noted
HCT-15 colon = system: HCT-15 colon
HT29 colon = system: HT29 colon
SNB-75 CNS = system: SNB-75 CNS
SNB-19 CNS = system: SNB-19 CNS
PC-3 prostate = system: PC-3 prostate
SK-MEL-5 melanoma = system: SK-MEL-5 melanoma
UACC-62 melanoma = system: UACC-62 melanoma
LOX IMVI melanoma = system: LOX IMVI melanoma
SK-MEL-28 melanoma = system: SK-MEL-28 melanoma
SK-MEL-2 melanoma = system: SK-MEL-2 melanoma
EKVX NSCLC = system: EKVX NSCLC
SN12C renal = system: SN12C renal
UO-31 renal = system: UO-31 renal
TK-10 renal = system: TK-10 renal
ACHN renal = system: ACHN renal
CAKI-1 renal = system: CAKI-1 renal
A498 renal = system: A498 renal
MOLT-4 leukemia = system: MOLT-4 leukemia
CCRF-CEM leukemia = system: CCRF-CEM leukemia
U251 CNS = system: U251 CNS

Structure (SMILES)	growth (HCT-15 colon)	growth (HT29 colon)	growth (SNB-75 CNS)	growth (SNB-19 CNS) [%]	growth (PC-3 prostate)	growth (SK-MEL-5 melanoma)	growth (UACC-62 melanoma)	growth (LOX IMVI melanoma)	growth (SK-MEL-28 melanoma)	growth (SK-MEL-2 melanoma)	growth (EKVX NSCLC)	growth (SN12C renal)	growth (UO-31 renal)	growth (TK-10 renal)	growth (ACHN renal)	growth (CAKI-1 renal)	growth (A498 renal)	growth (MOLT-4 leukemia)	growth (CCRF-CEM leukemia)	growth (U251 CNS)
C#Cc1ccc(C(=O)NCc2ccc(/C=C/C(=O)c3nccn3C)cc2)cc1	2.77% (active)	8.87% (active)	67.3%	16.9	30.7%	38.8%	21%	-74.8% (active)	48.8%	87%	36.4%	14.8%	29.3%	45.1%	21.6%	43.2%	38.1%	1.15% (active)	–	–
Cc1nc(-c2ccccc2O)ccc1C(=O)N=Nc1c(O)[nH]c2ccc(Br)cc12	69.9%	112%	93.7%	101	88.2%	96.9%	91.6%	107%	101%	104%	79.6%	95.1%	73%	167%	91.5%	84.6%	101%	102%	86.1%	–
O=C(CCC(=O)N1CCOCC1)OCCCCCCSc1ccc([N+](=O)[O-])c2nonc12	-67.4% (active)	-34.2% (active)	36.4%	25.1	2.96% (active)	27.9%	-64.6% (active)	-82.2% (active)	-36.9% (active)	-40.6% (active)	1.52% (active)	-74.7% (active)	-84.2% (active)	13.4%	-97.7% (active)	-31.2% (active)	12.8%	-2.71% (active)	-5.49% (active)	–
COc1ccc([C@H]2[C@H](O)C(=O)N2c2cc(OC)c(OC)c(OC)c2)cc1F	7.86% (active)	-26% (active)	19%	27.7	19.8%	-30.9% (active)	33.3%	-6.07% (active)	63%	-43.3% (active)	44.7%	27.3%	34.2%	86.2%	24.6%	29.6%	-26.1% (active)	15.2%	17.9%	–
O=S(=O)(Nc1ccc(I)cc1Cl)c1ccc(-c2cnc(C3CC3)o2)cc1	30.7%	15.9%	–	45.9	–	40.2%	39%	–	53.8%	71.6%	54.2%	42.5%	50.9%	89.3%	49.2%	39.1%	–	45%	25.2%	35.2%
NS(=O)(=O)c1ccc(Nc2nc(N/N=C/CCc3ccccc3)nc(Nc3ccccc3)n2)cc1	105%	107%	112%	104	104%	99.7%	95.8%	95.4%	107%	–	97.8%	105%	84%	105%	101%	96.9%	86.4%	101%	93.6%	–
Cc1ccc(-n2cc(/C=C/C(=O)c3ccc(O)cc3)c(-c3ccc(S(C)(=O)=O)cc3)n2)cc1	26%	28.6%	87.5%	75.6	69.9%	61.7%	59.6%	41.9%	82.3%	–	91.4%	63.5%	76.4%	117%	67.7%	73.4%	99.2%	–	48.8%	–
O=C(Nc1ccc(Br)cc1)Nc1nc2ccc([N+](=O)[O-])cc2s1	-11.3% (active)	7.76% (active)	–	19.1	0.887% (active)	-82.2% (active)	-19.6% (active)	–	6.25% (active)	-22.7% (active)	9.52% (active)	4.21% (active)	5.94% (active)	-2.48% (active)	3.61% (active)	-2.25% (active)	–	3.2% (active)	10.9%	0.478% (active)
O=C(Nc1nc2ccc([N+](=O)[O-])cc2s1)Nc1ccccc1Cl	29.5%	53.6%	–	21.7	17.3%	-22.5% (active)	6.62% (active)	–	–	9.56% (active)	33.6%	10.4%	31.8%	40.1%	42.7%	21.8%	–	21.8%	28.9%	29.2%
CN(C)C(=O)c1cc(-c2ccc3ncnc(NCc4ccccc4)c3c2)cnc1N	105%	101%	33.4%	88.7	85.7%	93.9%	89.3%	75%	91.4%	95.2%	47.9%	56.7%	50.6%	21.9%	69.2%	27.2%	-2.78% (active)	96.8%	88%	–
C=C(C=O)[C@@H]1CC[C@]2(CO)CC[C@]3(C)[C@H](CC[C@@H]4[C@@]5(C)CCCNC(C)(C)[C@@H]5CC[C@]43C)[C@@H]12	-8.29% (active)	-3.52% (active)	–	79.7	11.4%	78%	83.2%	–	47.1%	99.5%	88.2%	54.6%	78.3%	125%	88.9%	67.5%	–	28%	2.49% (active)	29.8%
O=C(Nc1cccc(Cl)c1)Nc1nc2ccc([N+](=O)[O-])cc2o1	13.7%	14.3%	–	19.7	5.64% (active)	-13% (active)	2.02% (active)	–	26%	3.62% (active)	16.7%	16.8%	24%	8.49% (active)	23%	15.8%	–	9.15% (active)	10.5%	6.13% (active)
Cc1cc(C(NC(=O)CCCCCNc2cccc3c2C(=O)N(C2CCC(=O)NC2=O)C3=O)c2ccc3c(c2)OC(F)(F)O3)c(O)c2ncccc12 (centres undefined)	72.2%	71.8%	50.8%	51.6	32.3%	37%	63.3%	57.9%	–	62.6%	71.3%	49.9%	77.2%	93.8%	63.5%	50%	95.1%	42.5%	38.6%	–
COc1ccc(C2CC(c3cccc(Nc4nc(Cl)nc5cc(OC)c(OC)cc45)c3)=Nc3c(N)nc(N)nc3N2)cc1 (centres undefined)	34.5%	57.8%	94.5%	70.1	62.7%	72.1%	95.6%	54.2%	–	100%	92.1%	81.8%	90.7%	117%	100%	94%	94.7%	43.6%	36%	–
Cc1ccc(C(=O)NN2C(=O)/C(=C/C=C/c3ccco3)SC2=S)cc1	91.6%	110%	94.5%	94.9	92.2%	–	85.3%	99.7%	94.4%	–	95.4%	94.7%	88.6%	118%	107%	91.4%	–	40.7%	103%	–
O=C1[C@@H]2Cc3c([nH]c4ccccc34)[C@H](c3c(Cl)cccc3Cl)N2C(=O)CN1C1CCN(CC2CCCCC2)CC1	7% (active)	5.63% (active)	103%	71.5	20.6%	50.4%	79.5%	-81.1% (active)	93.9%	105%	90.7%	61.4%	69.7%	139%	51.3%	76.7%	–	19.5%	–	–
CC(=O)Nc1cccc(Nc2nc(N[C@@H](C)c3ccccc3)c3ccccc3n2)c1	10.4%	4.28% (active)	-19.3% (active)	20.6	21.3%	-5.52% (active)	28.6%	-70.2% (active)	42.3%	38.2%	24%	33.4%	19.2%	54.1%	28.6%	18.5%	-33.5% (active)	-17% (active)	–	–
